Measurements from PubChem BioAssay AID2380 (Sanford-Burnham Center for Chemical Genomics, 2010).
Hit rate of the full screen: of about 330,000 compounds, about 960 (0.29%) were called active. Many of the other results were omitted from the sample, so actives are more common in it than they were. Unmarked numbers belong to inactive results.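 Rule for the calls: active = compounds whose signal lies at least 3.5 SD above the mean of all wells on their plate; inactive = the rest.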

Test: inducers of MIN6 beta-cell proliferation, primary screen, ATP luminescence, uHTS (AID 2380);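 note: 0% = DMSO-treated cells in low-serum medium and 100% = 10% serum control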
Settings: MIN6 cells proliferation, ATPlite luminescence, 48 h; at 10 µM; active compounds read high; 100% = growth in 10% serum; cells starved in 0.2% serum

| SMILES | proliferation |
| --- | --- |
| CN(Cc1c(F)cccc1Cl)S(=O)(=O)c1cccs1 | 0% |
| CC(=O)c1cnc(-c2ccccc2)s1 | 8.82% (active) |
| O=C(Nc1cccn(Cc2c(Cl)cccc2Cl)c1=O)c1ccc(Cl)cc1 | 0.88% |
| O=C(NN=Cc1ccc(N2CCOCC2)cc1)c1cc2ccccc2cc1O | -1.83% |
| Cc1ccc(S(=O)(=O)NCCC(=O)OCC(=O)N(C)c2ccccc2)cc1 | 1.89% |
| COc1cccc(CNC(=O)C2CCCN(c3ncnc4c3nc3n4CCCCC3)C2)c1 (stereo unspecified) | 7.08% (active) |
| CC(NC(=O)c1ccco1)c1ccc2c(c1)OCO2 (stereo unspecified) | -0.03% |
| CC1(C)O[C@@H]2[C@H](O1)[C@@H](CO)O[C@H]2n1c(N2CCCCC2)nc2c(N)ncnc21 | 1.62% |
| CNc1[nH]ncc1[N+](=O)[O-] | 3.19% |
| CC1CCN(C(=O)/C(=C\c2ccccc2)NC(=O)c2ccccc2)CC1 | 2.17% |
| CCN1C(=O)[C@@H]2[C@@H](c3ccc(-c4ccccc4)cc3)N3CCCC[C@@]3(C(=O)OC)[C@@H]2C1=O | -7.4% |
| NS(=O)(=O)c1ccc(-c2ccc(/C=C3\SC(=O)NC3=O)o2)cc1 | 2.43% |
| COc1ccccc1C(=O)N1CCN=C1SCc1cccnc1 | 0.39% |
| O=C(NCCCN1CCCCC1)C1CCCN(c2ncnc3c2nc2n3CCCCC2)C1 (stereo unspecified) | -1.13% |
| Cc1cc(NC(=O)COn2nnc3ccccc32)no1 | -1.01% |
| CCCN1C(=O)C(Cc2nc3ccccc3c(=O)n2-c2ccccc2)c2cc(C)ccc21 (stereo unspecified) | -2.19% |
| COc1cc(N=Cc2c(O)c3ccccc3oc2=O)c(OC)cc1Cl | 0.34% |
| O=C(C1CCN(C2CCN(Cc3cccc4c3OCO4)CC2)CC1)N1CCOCC1 | 1.29% |
| CCn1c(=O)c([N+](=O)[O-])c(NCc2ccc3c(c2)OCO3)c2ccccc21 | 8.6% (active) |
| Cc1ccccc1CNC(=O)CCC(=O)N1Cc2ccccc2Oc2ncccc21 | 12.5% (active) |
| COC(=O)C(C(=O)Nc1cccc(C)n1)C1CCCCCC1 (stereo unspecified) | 0% |
| CCn1c(SCC(=O)N/N=C/C=C/c2ccccc2[N+](=O)[O-])nnc1-c1ccccc1 | -1.08% |
| Cc1csc(NC(=S)Nc2cccc(Cl)c2)n1 | -2.77% |
| CN(Cc1ccc2nsnc2c1)Cc1nc(Cc2cccc(F)c2)no1 | -1.6% |

| SMILES | proliferation |
| --- | --- |
| COc1ccc(-n2nnnc2SCc2nc(N)nc(N3CCOCC3)n2)cc1 | -2.85% |
| COc1ccc(N(CC(=O)Nc2cc(OC)cc(OC)c2)S(=O)(=O)c2c(C)n[nH]c2C)cc1 | -2.27% |
| CCOC(=O)c1csc(CCNC(=O)c2oc3c(Cl)cc(C)cc3c2C)n1 | -3.1% |
| CC1=NN(C(=O)CCCc2ccccc2)C(O)(C(F)(F)F)C1 (stereo unspecified) | -1.71% |
| CCC(NC(=O)c1ccccc1NC(=O)c1ccccc1)C(=O)NNC(=O)CSc1nc2ccccc2o1 (stereo unspecified) | -0.4% |
| O=C(c1ccc(F)cc1)c1cn(Cc2ccc(F)cc2)c2cc3c(cc2c1=O)OCCO3 | -0.71% |
| CC(C)OCCCNC(=S)N1CCC(C(=O)c2ccc3c(c2)OCCO3)CC1 | -1.17% |
| CN(Cc1ccc(F)cc1Cl)S(=O)(=O)c1cccs1 | 5.5% (active) |
| CCOC(=O)c1c(NC(=O)CCl)sc(C(=O)N(CC)CC)c1C | -3.42% |
| CN(CCc1cnn(C)c1)Cc1cn(C)nc1-c1ccccc1F | -0.61% |
| CC1CCN(C(=O)CCc2nnc3ccc(NCc4ccco4)nn23)CC1 | -1.78% |
| Cc1ccc(S(=O)(=O)N2CCCCC2)cc1C(=O)N1CCN(CCO)CC1 | 12.6% (active) |
| COC(=O)c1ccc(C(NC(=O)OCc2ccccc2)/C(C)=C/[C@@H](C)C(=O)NCc2ccc(OC)c(OC)c2)cc1 (stereo partly specified) | -1.99% |
| O=C(c1ccc2c(c1)C(=O)N(c1ccc(Cl)cc1)C2=O)N1CCN(c2ccccn2)CC1 | 2.75% |
| CC(=O)c1ccc(S(=O)(=O)NCc2nnnn2-c2ccccc2)cc1 | 11.8% (active) |
| CC(C)Cc1oc(C(=O)O)cc1CN | -3.33% |
| Cc1noc(COc2ccccc2OCc2onc(C)c2Cl)c1Cl | -3.09% |
| Fc1ccc(CNCc2ccc(Br)cc2)cc1 | 5.1% (active) |
| CN(C)c1nc(N)nc(Cn2nnc(-c3ccc(C(F)(F)F)cc3)n2)n1 | 1.04% |
| COc1ccc2cc(-c3[nH]ncc3CNCCn3nc(C)cc3C)ccc2c1 | -1.3% |
| COC(=O)Nc1sc2nc(C)cc(C)c2c1-n1cccc1 | 8.22% (active) |
| CC1CN(C(=O)CCC(=O)NCc2cccnc2)c2ccccc2O1 (stereo unspecified) | -2.56% |
| O=C(COC(=O)c1ccccc1)Nc1cccc(S(=O)(=O)N2CCOCC2)c1 | 1.39% |
| CC(=O)NC(C)(C)C1CC=C(C)/C(=N\O)C1 (stereo unspecified) | -0.3% |

| SMILES | proliferation |
| --- | --- |
| COc1ccccc1OCc1ccc(C(=O)N2CCN(C)CC2)o1 | 7.74% (active) |
| COc1ccc(NS(=O)(=O)c2ccc(N3CCOCC3)c(NC(=O)c3ccccc3Br)c2)cc1 | 5.36% |
| Cn1nc(-c2ccccc2)c2cc([N+](=O)[O-])ccc21 | 8.71% (active) |
| COc1ccccc1N=Cc1c(O)c2ccccc2oc1=O | 6.71% (active) |
| CCCCC(=O)NCc1ccc(F)cc1 | 0% |
| CCC1(C)Cc2c(sc3nnn(CC(=O)Nc4ccc(Cl)cc4)c(=O)c23)CO1 (stereo unspecified) | -4.3% |
| Cn1cc(-c2ccccc2)cc(C#N)c1=O | -2.8% |
| CCOC(=O)c1c(N=CN(C)C)c(C#N)c2n1CCCC2 | 5.05% |
| COc1ccccc1OCc1ccc(C(=O)NC(C)c2ccccc2)o1 (stereo unspecified) | 0.18% |
| O=S(=O)(NCc1ccccn1)c1ccc(F)cc1 | 0.39% |
| CCOC(=O)c1sc(NC(=O)CCN2CCOCC2)c(C(=O)OCC)c1C | -6.14% |
| CC(=O)Nc1ccc(NC(=O)C(C)OC(=O)c2ccccc2C(=O)c2ccc(Cl)c([N+](=O)[O-])c2)cc1 (stereo unspecified) | -5.3% |
| COc1cc2cc(CN(CCN3CCCC3)C(=O)Nc3ccccc3Cl)c(=O)[nH]c2cc1OC | -1.42% |
| O=S(=O)(NCCc1ccc(F)cc1)c1cccc2cccnc12 | 3.17% |
| CSc1nsc(NC(=O)Nc2ccccc2)n1 | -5.02% |
| Cc1ccc(NC(=O)c2ccc(S(=O)(=O)NCC3CCCO3)cc2)cc1C (stereo unspecified) | -3.24% |
| CSc1cccc(NC(=O)CN2C(=O)COc3ccc(S(=O)(=O)N4CCOCC4)cc32)c1 | -3.64% |
| CCOC(=O)C(C)n1nc(-c2ccccc2)c2ccccc2c1=O (stereo unspecified) | 4.32% |
| CC(C)(C)N(CC#CCC(O)(c1ccccc1)C1CCCC1)CCO (stereo unspecified) | 2.2% |
| COc1ccc(CN(C(=O)CSc2nnc(-c3ccc(OC)c(OC)c3)o2)c2ccc(F)cc2)cc1 | -1.49% |
| C/C(=N\NC(=O)c1ccccc1C)c1ccc(N2CCOCC2)cc1 | 5.16% (active) |
| CN(CC(=O)Nc1c(Cl)cccc1Cl)C(=O)CC1OC(=O)c2ccccc21 (stereo unspecified) | -1.95% |
| Cc1cc(C(=O)NNC(=S)Nc2ccccc2C)cs1 | 0% |
| CC(C)CNC(=O)C1CCCN(S(=O)(=O)c2ccc(-n3cnnn3)cc2)C1 (stereo unspecified) | 1.81% |

| SMILES | proliferation |
| --- | --- |
| CC(=O)CC(CC(=O)NC1CCCCC1)c1ccccc1 (stereo unspecified) | 0.52% |
| COc1ccc(N(CC(=O)Nc2cc(OC)ccc2OC)S(=O)(=O)c2c(C)noc2C)cc1 | -0.48% |
| C/C(=N/Nc1ccc(Cl)cc1)c1cnnc(-c2ccccc2)n1 | -3.11% |
| CN(C(=O)CSc1nnc(-c2n[nH]c3ccccc23)o1)c1ccccc1 | 0.29% |
| Cc1ccc(OCC(=O)NNC(=S)NCc2ccccc2)cc1 | 1.61% |
| CCOc1ccccc1NC(=O)Nc1cc(OC)ccc1OC | 7.28% (active) |
| Cc1nn(C(C)C(=O)NCCC2=CCCCC2)c(=O)c2nn(-c3ccccc3)c(C)c12 (stereo unspecified) | 11.7% (active) |
| O=C(NNC(=S)NCc1ccccc1)c1ccc(OC(F)F)cc1 | 0% (active) |
| Cc1scc(C(=O)NNC(=S)NCc2ccccc2)c1C | 0% |
| CC1(C)C2CC=C(/C=N/NC(=O)c3ccc(Cl)cc3)C1C2 (stereo unspecified) | -2.07% |
| O=C1CCN(Cc2ccccc2)CCN1[C@H](CSc1ccccc1)c1ccccc1 | 2.8% |
| CC(=O)c1cccc(NC(=O)COc2ccc(S(=O)(=O)N3CCOCC3)cc2)c1 | 10.6% (active) |
| Cc1cc(C)c2c(-n3cccc3)c(NC(=O)OCc3ccccc3)sc2n1 | -5.05% |
| CCCCn1c(N)c(N(CC)C(=O)c2ccc(N(C)S(=O)(=O)c3ccc(C)cc3)cc2)c(=O)[nH]c1=O | -0.39% |
| O=C(CSc1nc2ccccc2[nH]1)N/N=C/C=C\c1ccccc1[N+](=O)[O-] | 6.1% (active) |
| O=S(=O)(NCc1ccc(Cl)cc1Cl)c1cccs1 | -2.31% |
| COc1ccc(N(CC(=O)N2CCOCC2)S(=O)(=O)c2ccccc2)cc1Cl | -0.37% |
| O=c1c2ccccc2c(-c2ccc(Br)cc2)nn1Cc1ccccc1 | -5.75% |
| O=C(NC(=S)Nc1cccc2c(O)cccc12)c1cccc(Br)c1 | -7.11% |
| Cc1cc(Cl)ccc1NNC(=O)c1snnc1C | -4.18% |
| COc1ccc(OCC(=O)OCCN(C)C)cc1 | 0.06% |
| O=C(Nc1ccccc1N1CCCC1)c1ccc2ccccc2c1 | -2.88% |
| OC1CN=C2Sc3ccccc3N2C1 (stereo unspecified) | 5.2% (active) |
| CCC(C)NC(=O)/C=C/c1ccc(S(=O)(=O)NCc2ccco2)cc1 (stereo unspecified) | -2.61% |
